Measurements: PubChem BioAssay (NCI)
This is part of a sample that, as a whole, favours compounds with a hit. Of some 83,000 tested, about 20% had one in any assay.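 Cell lines were cultured in 96-well plates, exposed to a single compound concentration, and assessed for percent growth 48 hours later.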 Values without a mark were called inactive. Active and inactive are the calls of the source. How the source made its calls: active means growth percent below 10; inactive means the rest.

What was measured:
Experiment in all cases: NCI-60 one-dose screen, 48 h (100 = growth as untreated, 0 = no growth, -100 = all killed)
Details in all cases: 10 µM unless noted
[1] = tested on: HCT-15 colon
[2] = tested on: HT29 colon
[3] = tested on: SNB-19 CNS
[4] = tested on: U251 CNS
[5] = tested on: PC-3 prostate
[6] = tested on: SK-MEL-5 melanoma
[7] = tested on: UACC-62 melanoma
[8] = tested on: LOX IMVI melanoma
[9] = tested on: SK-MEL-28 melanoma
[10] = tested on: SNB-75 CNS

Structure (SMILES)	growth [1]	growth [2]	growth [3]	growth [4]	growth [5] [%]	growth [6]	growth [7] [%]	growth [8]	growth [9] [%]	growth [10]
CCOC(=O)c1cccc(NC2=C(Cl)C(=O)C(C)=C(C)C2=O)c1	99.3%	110%	96.5%	90.9%	85.6	100%	94.7	91.9%	110	–
CCOC(=O)c1cccc(NC2=C(Cl)C(=O)c3nc(C)ccc3C2=O)c1	72.2%	116%	90.8%	103%	82	98.2%	95.8	65.1%	103	–
NS(=O)(=O)c1cccc(Nc2nc(SCC(=O)c3ccc(Cl)cc3)nc3c2CCC3)c1	96.7%	109%	62.5%	63.9%	93.9	94.9%	97.1	86.2%	104	–
COc1cc(C(=O)c2cc(C(C)=O)c3c(C)cccn23)cc(OC)c1OC	88.6%	103%	78.7%	96.7%	90.2	97.1%	70.5	96.7%	103	–
Oc1[nH]c2ccc(Cl)cc2c1N=Nc1nc(N=Nc2c(O)[nH]c3ccc(Cl)cc23)nc(N2CCOCC2)n1	91.6%	91.1%	-9.43% (active)	3.81% (active)	56.1	46.1%	–	23.2%	–	–
CSc1ccc(/C(=N/N=C(N)N)c2ccc(F)cc2)cc1	6.59% (active)	4.2% (active)	25.7%	11.2%	20	-11.3% (active)	36.2	5.46% (active)	60.9	–
O=S(=O)(NCCCNc1nccc(-c2[nH]c(-c3ccccc3)nc2-c2ccc(F)c(O)c2)n1)c1cccc2ccccc12	39.4%	101%	76.5%	50.5%	52.8	34.1%	26.3	31.9%	54.3	–
Cc1ccc2c(n1)C(=O)C(Cl)=C(Nc1ccc(C(F)(F)F)cc1)C2=O	-58.6% (active)	96.8%	97.5%	91.5%	72.4	95.3%	96.6	-57.1% (active)	51	–
CCOC(=O)c1ccccc1NC1=C(Cl)C(=O)c2nc(C)ccc2C1=O	91.7%	112%	92.8%	104%	96.8	99.9%	95	98.7%	107	–
CCOC(=O)C1=C(C)NC(C)=C(C(=O)OCc2ccccc2)C1c1cccc(C#N)c1 (stereo not drawn)	–	11.5%	41.5%	41.4%	33.1	54.3%	33.4	35.8%	51.2	-4.08% (active)
